Source: the supplement of paper PMC8975748
Counter-ions that a name gives are not always drawn.

These compounds were tested on Saccharomyces cerevisiae BY4741 SeMeCo community (assay: z-score of subpopulation abundance vs DMSO median, subpopulation auxotrophic for M; higher = larger share of this subpopulation than in DMSO controls). Conditions: 10 µM; 24 h; SM minimal medium; subpopulation (auxotrophy): M.
Description: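 Fluorescent four-plasmid SeMeCo (self-establishing metabolically cooperating S. cerevisiae BY4741 community; plasmids pH-mRuby2, pL-mWasabi, pU-eCFP, pM-TagRFP657) was grown 24 h in minimal SM medium with each Selleck FDA-approved drug at 10 µM in 384-well plates. Cells were fixed and imaged by high-content confocal microscopy. For each auxotrophic subpopulation (and the prototroph), a z-score gives the deviation from the DMSO vehicle-control population median.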

In order of rising “z-score of subpopulation abundance” value:
1. C#C[C@]1(O)CC[C@H]2[C@@H]3CCC4=CC(=O)CC[C@@H]4[C@H]3C(=C)C[C@@]21CC [Etonogestrel]  -1.48
2. CCCc1nn(C)c2c(=O)[nH]c(-c3cc(S(=O)(=O)N4CCN(C)CC4)ccc3OCC)nc12 [Sildenafil]  -1.17
3. CCN(CC)CCOC(=O)c1ccc(N)cc1 [Procaine]  -1.12
4. Nc1ccc(S(N)(=O)=O)cc1 [Sulfanilamide]  -0.87
5. CCC(C)(C)C(=O)O[C@H]1C[C@@H](C)C=C2C=C[C@H](C)[C@H](CC[C@@H]3C[C@@H](O)CC(=O)O3)[C@H]21 [Simvastatin]  -0.68
6. O=C(O)c1cn(-c2ccc(F)cc2)c2cc(N3CCNCC3)c(F)cc2c1=O [Sarafloxacin HCl]  -0.64
7. C[C@@H](O)[C@H]1C(=O)N2C(C(=O)O)=C(S[C@@H]3CN[C@H](CNS(N)(=O)=O)C3)[C@H](C)[C@H]12 [Doripenem Hydrate]  -0.6
8. Cc1[nH]c(=O)c(C#N)cc1-c1ccncc1 [Milrinone]  -0.56
9. C=CCN1CCCC1CNC(=O)c1cc2nn[nH]c2cc1OC (stereo not given) [Alizapride HCl]  -0.5
10. NC[C@H]1O[C@H](O[C@H]2[C@H](O[C@@H]3O[C@H](CO)[C@@H](O)[C@H]3O)[C@@H](O)[C@H](N)C[C@@H]2N)[C@H](N)[C@@H](O)[C@@H]1O [Ribostamycin Sulfate]  -0.49
11. CN(C)CCOc1ccc(/C(=C(/CCCl)c2ccccc2)c2ccccc2)cc1 [Toremifene Citrate]  -0.37
12. OC(c1cc(C(F)(F)F)nc2c(C(F)(F)F)cccc12)C1CCCCN1 (stereo not given) [Mefloquine HCl]  -0.32
13. NCc1ccccc1CC(=O)N[C@@H]1C(=O)N2C(C(=O)O)=C(CSc3nnnn3CC(=O)O)CS[C@H]12 [Ceforanide]  -0.21
14. CC[C@H]1OC(=O)C[C@@H](O)[C@H](C)[C@@H](O[C@@H]2O[C@H](C)[C@@H](O)[C@H](N(C)C)[C@H]2O)[C@@H](CCN2C[C@H](C)C[C@H](C)C2)C[C@@H](C)C(=O)/C=C/C(C)=C/[C@@H]1CO[C@@H]1O[C@H](C)[C@@H](O)[C@@H](OC)[C@H]1OC [Tilmicosin]  -0.16
15. CCN(Cc1ccncc1)C(=O)C(CO)c1ccccc1 (stereo not given) [Tropicamide]  -0.16
16. NNc1nncc2ccccc12 [Hydralazine HCl]  -0.11
17. CS(=O)(=O)Nc1ccc([N+](=O)[O-])cc1Oc1ccccc1 [Nimesulide]  -0.1
18. CN1CCOC(c2ccccc2)c2ccccc2C1 (stereo not given) [Nefopam HCl]  0.02
19. CC(=O)[C@@]1(O)CC[C@H]2[C@@H]3C[C@H](C)C4=CC(=O)CC[C@]4(C)[C@H]3CC[C@@]21C [Medroxyprogesterone]  0.07
20. CCN1CCCC1CNC(=O)c1cc(S(=O)(=O)CC)c(N)cc1OC (stereo not given) [Amisulpride]  0.12
21. COC(=O)C1=C(C)NC(C)=C(C(=O)OC2CCCN(Cc3ccccc3)C2)C1c1cccc([N+](=O)[O-])c1 (stereo not given) [Benidipine HCl]  0.13
22. CCCN[C@H]1CCc2nc(N)sc2C1 [Pramipexole 2HCl Monohydrate]  0.15
23. COc1ccc2cc([C@H](C)C(=O)O)ccc2c1 [Naproxen Sodium]  0.17
24. CCC(=O)Oc1ccc2c(c1)CCC1C2CCC2(C)C(OC(=O)CC)CCC12 (stereo not drawn) [Estradiol dipropionate(17-Beta-Estradiol-3,17-Dipropionate)]  0.21
25. CCCCCC(=O)O[C@]1(C(C)=O)CC[C@H]2[C@@H]3CCC4=CC(=O)CC[C@]4(C)[C@H]3CC[C@@]21C [Hydroxyprogesterone caproate]  0.22
26. O=C(O)Cc1ccccc1Nc1c(Cl)cccc1Cl [Diclofenac acid]  0.23
27. CCc1cc(C(N)=S)ccn1 [Ethionamide]  0.23
28. C[C@H]1[C@H](NC(=O)/C(=N\OC(C)(C)C(=O)O)c2csc(N)n2)C(=O)N1S(=O)(=O)O [Aztreonam]  0.26
29. c1cnc(N2CCN(Cc3ccc4c(c3)OCO4)CC2)nc1 [Piribedil]  0.35
30. C[C@H]1COc2c(N3CCN(C)CC3)c(F)cc3c(=O)c(C(=O)O)cn1c23 [Levofloxacin hydrate]  0.54
31. O=C1CN(/N=C/c2ccc([N+](=O)[O-])o2)C(=O)N1 [Nitrofurantoin]  0.84
32. Cc1cc2c(s1)Nc1ccccc1N=C2N1CCN(C)CC1 [Olanzapine]  0.84
33. CC[C@H](C)C(=O)O[C@H]1C[C@@H](C)C=C2C=C[C@H](C)[C@H](CC[C@@H]3C[C@@H](O)CC(=O)O3)[C@H]21 [Lovastatin]  0.85
34. C[C@@H](O)[C@H]1C(=O)N2C(C(=O)O)=C(S[C@@H]3CN[C@H](C(=O)N(C)C)C3)[C@H](C)[C@H]12 [Meropenem Trihydrate]  0.89
35. CC1(C)S[C@@H]2[C@H](NC(=O)COc3ccccc3)C(=O)N2[C@H]1C(=O)O [Penicillin V potassium salt]  0.91
36. O=C1CN(/N=C/c2ccc(-c3ccc([N+](=O)[O-])cc3)o2)C(=O)N1 [Dantrolene sodium]  0.97
37. Cc1cc(O)c(C(=O)N[C@@H](C(=O)N[C@@H]2C(=O)N3C(C(=O)O)=C(CSc4nnnn4C)CS[C@H]23)c2ccc(O)cc2)cn1 [Cefpiramide sodium]  0.99
38. C/C=C1\[C@H]2C=C(C)C[C@]1(N)c1ccc(=O)[nH]c1C2 [(-)-Huperzine A (HupA)]  1.03
39. O=[N+]([O-])c1ccc(O)c2ncccc12 [Nitroxoline]  1.38
40. CCn1cc(C(=O)O)c(=O)c2cc(F)c(N3CCNC(C)C3)c(F)c21 (stereo not given) [Lomefloxacin HCl]  1.99
